In the library only some 21% were active in any assay of this set; here they are far more common.
CHX counter: counter-screen hit for Shiga toxin inhibitors, cycloheximide; cell reporter, cycloheximide protein synthesis inhibition counterscreen; max response, %; 300,000 compounds, 12% hits; in the data active = max response mostly above about 13%, no sharp cut-off; inactive = mostly below about 14%; note: read at 38.3 µM for the half of the compounds with a filed dose; 0% is about no effect
Pf growth 96h: inhibits malaria parasite growth, 96 h. Potency, µM (doses to about 28.7 µM), for inactives: top-dose activity change, negative = inhibition, actives largely listed as inhibitors. 320,000 compounds, 6.9% hits. P. falciparum luciferase reporter growth, 96 h; note: potency is the fitted concentration of half-maximal effect; % is set by controls: 0 for no effect and ±100 for the full control effect
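Luminescence readout: decreased luciferase signal marks inhibited growth of reporter-expressing P. falciparum in infected red cells (2% hematocrit, 0.05% parasitemia final), exposed to compound two generations (96 h, 37 C, 5% CO2).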
Pf growth 48h: inhibits P. falciparum growth in the first generation, 48 h; 310,000 compounds, 5.9% hits; Potency, µM (top dose mostly 28.7 µM), for inactives: top-dose activity change, negative = inhibition, most hits filed as inhibitors; P. falciparum luciferase growth in erythrocytes, 48 h; note: potency is the fitted concentration of half-maximal effect; % is set by controls: 0 for no effect and ±100 for the full control effect
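Parasite viability was followed by luminescence of a genomically integrated firefly luciferase. Cultures held 0.1% parasitemia at 2% hematocrit (final), incubated under 5% CO2 at 37 C.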
Sm TGR inh: S. mansoni TGR enzyme inhibition | Potency, µM (series often up to 114 µM), for inactives: top-dose activity change, negative = inhibition, most hits filed as inhibitors | Q962Y6 | purified TGR, DTNB reduction, TNB absorbance 405 nm | AID 485364 | 360,000 compounds, 3% hits; note: potency is the fitted concentration of half-maximal effect; % is set by controls: 0 for no effect and ±100 for the full control effect; nearly all actives have a fitted effect of over 60% in size
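Kinetic colorimetric format: TGR-catalysed, NADPH-driven DTNB reduction monitored via TNB absorbance. Enzyme dispensed at 20 nM; compound exposure 15 min at room temperature before reaction start.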
NS1 inh: blocks influenza NS1 protein function. 270,000 compounds, 0.4% hits. Potency, µM (titrated, usually from 46.1 µM), without a hit: top-dose activity, positive = more growth; calls by dose curve; note: potency is the fitted concentration of half-maximal effect; actives are rising curves; nearly all actives have a fitted effect of over 50% in size
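A cell-based growth assay was used: compounds that relieve NS1-induced slow growth of budding yeast raise OD600. Assay medium was yeast nitrogen base with ammonium sulphate and -URA supplement, pH 6.0, with 2% galactose.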
Shiga inhibitor: Shiga toxin inhibition | AID 2315 | 290,000 compounds, 9.2% hits | inhibition, % at 38.7 µM | Vero cells, Shiga toxin protein synthesis inhibition reporter; in the data active = inhibition mostly above about 28%, no sharp cut-off; inactive = mostly below about 43%; note: 0% is about no effect
* hit, by the source's call; i = inactive; u = inconclusive; x = no result given; + = active, no number; [ ] = dose if it differs, or a comment. Unless noted, calls come from the whole dose curve; as a rule, active = well fitted curve in the direction sought with a large enough effect; inconclusive = small, poorly fitted or top-dose-only effect, or another doubt; inactive = no such curve, though single readings can be large; an effect the other way counts as inactive or inconclusive.

SMILES	CHX counter	Pf growth 96h	Pf growth 48h	Sm TGR inh	NS1 inh	Shiga inhibitor
O=C(Cn1nnc(-c2ccc(CN3CCOCC3)cc2)n1)N(c1ccccc1)c1ccccc1	-5	u	u	3%	1%	16
COc1ccc(C)cc1S(=O)(=O)N(CC(=O)Nc1cccc([N+](=O)[O-])c1)c1cc(C)cc(C)c1	5	u	u	-2%	9%	-11
COCCCNC(=O)CCCN1C(=O)c2cccnc2Sc2ccccc21	7	-26%	-15%	-9%	3%	-2
COc1ccc(OC)c(NC(=O)c2c(NC(=O)CCC(=O)O)sc3c2CCCCC3)c1	-2	u	-11%	1%	5%	-4
CCc1cccc(NC(=O)CN(C)S(=O)(=O)c2cccs2)c1	24*	u	22%	-1%	x	71*
C=Cn1cc[n+](CC(=O)c2ccc(OC)cc2)c1	-2	u	u	4%	9%	-8
Cc1ccc(CCNC(=O)C(C)n2nc(C)c3c(C)n(-c4ccc(C)cc4)nc3c2=O)cc1 (stereo not drawn)	x	x	x	-1%	x	x
O=c1[nH]c(Nc2nc3ccccc3o2)nc2c1CCCC2	39*	10%	-15%	15%	0%	76*
CC(C(=O)OCC(=O)Nc1ccc(S(=O)(=O)N2CCCCC2)cc1)N1C(=O)c2ccccc2C1=O (stereo not drawn)	-3	-2%	x	-3%	21%	3
Cc1ccc2c(c1)C(=O)C(=O)N2Cc1ccc(OC(C)C)cc1	x	x	x	0%	x	x
Cc1ccc(NC(=O)CCNC(=O)c2ccccc2Cl)cc1S(=O)(=O)N1CCCCCC1	x	u	u	-19%	x	x
CC12CN(C(=O)c3cccc([N+](=O)[O-])c3)C3(C#N)CC1CCC23C (stereo not drawn)	-3	-93%	-29%	2%	2%	7
CC(C)C(NS(=O)(=O)c1ccc2c(c1)oc(=O)n2C)C(=O)N1CCN(c2cccc(Cl)c2)CC1 (stereo not drawn)	x	x	x	-4%	x	x
COc1ccc(CCNC(=O)CN2C(=O)COc3ccc(S(=O)(=O)N4CCCC4)cc32)c(OC)c1	2	9.3µM*	-29%	-7%	-12%	-10
COc1cccc(C(=O)Nc2ccc3nc4n(c(=O)c3c2)CCCC4)c1	23*	78%	13%	3%	-3%	56*
N#C/C(=C\c1ccncc1)c1nc2c(s1)CCCC2	21*	7%	4%	-18%	x	42*
CCC(CC)NC(=O)Nc1cccc(C)c1C	1	i	40%	18%	10%	19
CCC1CCCCN1C(=O)CSc1nnc(-c2ccc(OC)cc2)o1 (stereo not drawn)	1	u	u	-9%	-50%	-14
Cc1ccc(NC(=O)CN(C)CC(=O)N(CC(C)C)c2c(N)n(CC(C)C)c(=O)[nH]c2=O)c(C)c1	x	-2%	u	-14%	x	x
O=C(NCCCC(NC(=O)OCc1ccccc1)C(=O)O)OCc1ccccc1 (stereo not drawn)	-2	6.6µM*	4%	-15%	u	-4
CCC(C)NS(=O)(=O)c1ccc(OCC(=O)NCc2ccc(OC)cc2)cc1 (stereo not drawn)	-2	69%[5.75 µM]	u	6%	3%	-8
CCCCn1nnc(NC(=S)NC(=O)c2cccs2)n1	28*	u	65%	u	-7%	115*
Cc1csc(Nc2ccccc2)[n+]1-c1ccccc1	7	u	-17%	8%	x	-4
O=C(N/N=C/c1ccncc1)c1ccc(NC(=O)c2cccc(Cl)c2)cc1	13	2%	u	-16%	x	-5
CCOc1ccc(/C=N/NC(=O)c2ccc(Cn3cc(Br)cn3)o2)cc1	28*	53%	-1%	6%	-9%	+
SMILES	CHX counter	Pf growth 96h	Pf growth 48h	Sm TGR inh	NS1 inh	Shiga inhibitor
Cc1ccc2nc(-c3cc(NC(=O)/C=C/c4ccccc4)ccc3Cl)oc2c1	x	x	x	-6%	x	x
N/C(=N\OC(=O)c1ccccc1F)c1cccc([N+](=O)[O-])c1	39*	12µM*	146%	2%	-20%	56*
N#C/C(=C\c1cn(-c2ccccc2)nc1-c1ccccc1)S(=O)(=O)c1ccccc1	-1	u	27%	-22%	8%	2
O=C(Nc1ccccc1)c1ccc2c(c1)CCN2S(=O)(=O)c1ccccc1	12	92%	3.7µM*	14%	8%	-4
CCOC(=O)c1ccc[n+](CC(=O)c2ccc(OC)cc2)c1	0	11%	-5%	0%	11%	-7
COC(=O)C1=C(C)NC(=O)NC1c1ccc(-c2ccccc2Cl)o1 (stereo not drawn)	5	3.7µM*	-3%	25µM*	x	-21
Cn1cc(C(=O)NS(=O)(=O)Nc2ccc(Br)cn2)c2ccccc21	26*	35%	0%	-12%	-2%	22*
COC(=O)[C@@]1(Cc2ccc(OC)cc2)[C@@H]2C(=CC(=O)[C@H]2CC(=O)C(=O)N(C)C)CN1C(=O)c1ccccc1	-5	9.3µM*	15µM*	u	-19%	-18
O=C(NNC(=O)c1cc(Br)c(Br)s1)c1ccncc1	x	49%	11%	-1%	x	x
CC(C)(C)S(=O)(=O)c1ccccc1C(=O)O	3	9.3µM*	159%	0%	7%	-13
O=C(Nc1cccc(-c2csc(-c3ccccc3)n2)c1)c1cccs1	7	0.33µM*	x	-3%	-1%	19
O=S(=O)(NCC(c1ccco1)N1CCc2ccccc2C1)c1ccc(Br)cc1 (stereo not drawn)	x	u	u	1%	x	x
Cc1ccn(CCNC(=O)C2CCC(=O)N(CCc3ccc(Cl)cc3)C2)n1 (stereo not drawn)	1	3%	6%	-2%	5%	-33
O=C(Oc1ccccc1)c1cccc(COC(=O)c2cnccn2)c1	36*	x	16%	12%	-28%	+
Cc1c[n+](C)ccc1CC1C([N+](=O)[O-])=C[N-]c2ncnn21 (stereo not drawn)	-4	5%	u	-6%	x	-11
O=C(CSc1n[nH]c(-c2ccncc2)n1)c1ccccc1	-1	-24%	-24%	4%	-7%	21
C=CCSc1nnc(-c2cc3c(s2)-c2ccccc2CC3)o1	14*	2%	u	0%	-22%	52*
Cc1ccc(C(c2nnnn2C2CCCCC2)N2CCc3ccccc32)cc1 (stereo not drawn)	-4	u	12µM*	-1%	-3%	-9
COC(=O)C/C=C/[C@@H](C)[C@@H](/C=N/OC[C@@H](C)[C@H](OCc1ccccc1)C(C)C)NS(=O)(=O)c1ccc(C)cc1	-2	9.3µM*	13µM*	-18%	19%	34
COc1ccc(N2C(=O)NC(NS(=O)(=O)c3ccc(NC(C)=O)cc3)(C(F)(F)F)C2=O)cc1 (stereo not drawn)	-1	9.3µM*	0%	0%	1%	-1
COC(=O)C1=CN(c2ccc(OC)cc2)C=C(C(=O)OC)C1c1ccc(C)c([N+](=O)[O-])c1	1	20%	13µM*	-1%	u	-5
CC1=NN(c2ccccc2)C(=O)C1C=Nc1ccc(N(C)C)cc1 (stereo not drawn)	17*	u	u	0%	1%	39*
CCOC(=O)c1ccccc1NC(=O)COC(=O)CCNS(=O)(=O)c1cccs1	x	23%	u	2%	x	x
Cc1cc(C)n(CCOc2ccc(Br)cc2)n1	-1	u	-13%	-30%	-16%	-5
O=C(N/N=C/c1cc2ccccc2nc1Cl)c1ccncc1	1	21%	-22%	13%	x	-27
Cc1cc(C)cc(OCc2ccc(C(=O)O)o2)c1	9.3*	26%	11%	4%	-16%	27

Bioassay records deposited in PubChem BioAssay by National Center for Advancing Translational Sciences (NCATS).
